Assay outcomes (PubChem BioAssay)
Compounds with a hit are over-represented: about 8.1% of the library has one in this group of screens.
Epigenetic reg: Quantitative High-Throughput Screen for Regulators of Epigenetic Control | murine LDR cells, GFP reporter derepression, 30 h | Potency, µM (highest dose often 53.9 µM), for the others: at the top dose GFP activation, most hits filed as activators | hit rate 0.2% among 280,000; further: % of control where 0% means no effect; nearly all actives have a fitted effect of over 60% in size
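Murine LDR cells carrying a silenced, genomically integrated CMV-driven GFP reporter were exposed to compound for 30 hours at 37 C. After PBS washes, GFP-positive cells (20–120 um objects) were counted by laser-scanning microplate cytometry.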
RORg inh: qHTS for inhibitors of ROR gamma transcriptional activity; Drosophila S2 Gal4-RORgamma UAS-luciferase reporter, 20 h; AID 2551, 2010; hit rate 5.4% among 310,000; Nuclear receptor ROR-gamma (Mus musculus), P51450; Potency, µM (titrated, usually from 53.6 µM), inactives show at the highest dose activity change, negative = inhibition, usual class: inhibitors; further: on the % scale 0 is the no-effect control and ±100 the full control effect; nearly all actives have a fitted effect of over 60% in size
Target sequence (P51450 whole entry, looked up, the tested form may be a part): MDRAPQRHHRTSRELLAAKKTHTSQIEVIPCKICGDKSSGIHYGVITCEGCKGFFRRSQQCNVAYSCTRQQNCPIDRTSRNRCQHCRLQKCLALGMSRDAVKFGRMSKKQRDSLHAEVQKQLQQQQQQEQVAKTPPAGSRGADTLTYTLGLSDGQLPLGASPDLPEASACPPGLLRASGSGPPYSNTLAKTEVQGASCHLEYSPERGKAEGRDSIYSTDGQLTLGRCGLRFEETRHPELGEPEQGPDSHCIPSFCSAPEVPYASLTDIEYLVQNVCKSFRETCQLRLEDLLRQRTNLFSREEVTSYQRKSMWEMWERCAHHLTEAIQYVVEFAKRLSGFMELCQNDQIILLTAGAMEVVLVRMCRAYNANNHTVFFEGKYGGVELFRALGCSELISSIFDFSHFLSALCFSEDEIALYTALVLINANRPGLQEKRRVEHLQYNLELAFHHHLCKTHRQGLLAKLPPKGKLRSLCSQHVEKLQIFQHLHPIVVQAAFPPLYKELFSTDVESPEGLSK
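A Gal4/UAS one-hybrid system in insect cells: metallothionein-promoter Gal4–ROR gamma fusion plus Photinus luciferase reporter. Copper sulfate 700 uM final, 20 hr ambient incubation, luminescent detection after 10 min with reagent.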
Sfp PPTase inh: qHTS Assay for Inhibitors of Bacillus subtilis Sfp phosphopantetheinyl transferase (PPTase). Biochemical Sfp PPTase activity, qHTS. Potency, µM, for the others: largest response in the series, negative = inhibition, usual class: inhibitors. hit rate 3.5% among 310,000. AID 1490, 2009;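 further: the enzyme is Sfp with the accession as filed and its product quenches rhodamine fluorescence; 0% = enzyme reaction without inhibitor and -100% = no enzyme wells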
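Buffer: 50 mM Hepes-Na pH 7.6, 10 mM MgCl2, 0.01% Nonidet P-40, 0.01% BSA. Enzyme 15 nM, pre-exposed to compound 15 min; substrates then added and fluorescence change tracked over 30 min.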
PINK1 modulator: A Quantitative High throughput Screen to Identify Chemical Modulators of PINK1 Expression; PINK1 immunofluorescence, high-content cytometry, 24 h; Potency, µM (highest dose often 76.6 µM), for the others: top-dose activation (PINK1 increase), hits mostly activators; hit rate 0.2% among 410,000; AID 624263, 2012; active means well fitted activation curve with a large enough effect; inconclusive means small, poorly fitted or top-dose-only effect; cell line not stated here; further: % of control where 0% means no effect; nearly all actives have a fitted effect of over 65% in size
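Cells are seeded, rested 12 hours, then given compound at five concentrations or DMSO for 24 hours. After fixation, blocking and antibody staining, PINK1 amount and mitochondrial localization are scored; CCCP serves as control.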
Gal4-VP16 FLuc: VP16 counterscreen qHTS for inhibitors of ROR gamma transcriptional activity | Drosophila S2 Gal4-VP16 UAS-luciferase, luminescence, 20 h | Potency, µM (series often up to 53.6 µM), without a hit: top-dose activity, negative = inhibition, usual class: inhibitors | hit rate 3.5% among 310,000 | AID 2546, 2010;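 further: Gal4-VP16 expression switched on by copper sulfate through the metallothionein promoter; on the % scale 0 is the no-effect control and ±100 the full control effect; nearly all actives have a fitted effect of over 50% in size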
ClpP mod: qHTS Assay for Activators of ClpP; ATP-dependent Clp protease proteolytic subunit (Bacillus subtilis (strain 168)), P80244; purified B. subtilis ClpP, FRET peptide cleavage, 20 min; Potency, µM (titrated, usually from 57.5 µM), for inactives: top-dose activity change, negative = active; hit rate 1.9% among 340,000; AID 651965, 2013; active means well fitted falling curve with a large enough effect; inconclusive means small, poorly fitted or top-dose-only effect; inactive means no such curve, though single readings can be large or run the other way; further: the source files actives as falling curves though it sought activators and does not explain the sign; nearly all actives have a fitted effect of over 65% in size
Target sequence (P80244 whole entry, looked up): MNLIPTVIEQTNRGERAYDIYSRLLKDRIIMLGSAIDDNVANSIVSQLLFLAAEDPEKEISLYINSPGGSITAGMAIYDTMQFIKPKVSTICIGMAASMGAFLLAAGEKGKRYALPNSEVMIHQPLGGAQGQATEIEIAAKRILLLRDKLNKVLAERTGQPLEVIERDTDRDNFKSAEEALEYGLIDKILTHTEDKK
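ClpP 10 microg/mL final, pH 8 Tris/KCl buffer with BSA, glycerol, Tween-20; compound pinned in; FRET-FV substrate; RT 20 min; Ex320/Em430; ΔFRET vs ADEP 5.8 microM, DMSO, no enzyme.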
Starred values were filed as active, the others as inactive; [ ] = another dose, or the depositor's remark. Unless noted, the call rests on the fitted dose curve; in most records, active means well fitted curve in the direction sought with a large enough effect; inconclusive means small, poorly fitted or top-dose-only effect, or another doubt; inactive means no such curve, though single readings can be large; an effect the other way counts as inactive or inconclusive. Potency means the concentration at half of the fitted maximal effect.

`CCOC(=O)C1=C(c2ccccc2)NC(N)=NC1c1ccc(OCc2ccc(Cl)cc2)c(OC)c1` (stereo not drawn) gave Epigenetic reg 5%, RORg inh -1%, Sfp PPTase inh 32µM*, PINK1 modulator 0%, Gal4-VP16 FLuc -18% and ClpP mod -1%.
Screening Cc1ccccc1N=C/C=C1/C=C(c2ccccc2)OC(C)(C)O1 returned Epigenetic reg 22µM*, RORg inh inconclusive, Sfp PPTase inh -12%, PINK1 modulator -6%[38.3 µM], Gal4-VP16 FLuc 1% and ClpP mod -2%.
CCOC(=O)C1=C(CSc2nc3c(cc2C#N)CCC3)OC(N)=C(C#N)C1c1ccccc1 (stereo not drawn) was read as Epigenetic reg 1%, RORg inh -40%, Sfp PPTase inh 20µM*, Gal4-VP16 FLuc -11% and ClpP mod -3%.
Screening NC(=O)NCC12CC3CC(CC(C3)C1)C2 returned Epigenetic reg 1%, RORg inh -15%, Sfp PPTase inh 4%, PINK1 modulator 3%, Gal4-VP16 FLuc -7% and ClpP mod -1%.
`Cc1cccc(NC(=S)NNC(=O)c2csc3c2CCCC3)c1` gave Epigenetic reg -3%, RORg inh inconclusive, Sfp PPTase inh 28%, PINK1 modulator 2%[38.3 µM], Gal4-VP16 FLuc -10% and ClpP mod 7%.
CCOc1cccc(/C=C/c2cc(C(=O)O)c3ccccc3n2)c1OC was read as Epigenetic reg -1%, RORg inh 4.5µM*, Sfp PPTase inh 15%, PINK1 modulator 0%, Gal4-VP16 FLuc inconclusive and ClpP mod -20%.
Screening Cn1c(SCC2CCCO2)nnc1C1CCN(Cc2ccco2)CC1 (stereo not drawn) returned PINK1 modulator -1%.
`O=C(Cn1cnc2sc(-c3ccccc3)cc2c1=O)NCc1ccccc1` gave Epigenetic reg 15%, RORg inh 0%, Sfp PPTase inh 3%, PINK1 modulator inconclusive, Gal4-VP16 FLuc 1% and ClpP mod -21%.
For CC1=C(C(=O)OCC(C)C)C(c2cc3c(cc2Br)OCO3)NC(=O)N1C (stereo not drawn) the results were Epigenetic reg 0%, RORg inh 30%[0.365 µM], Sfp PPTase inh -16%, PINK1 modulator 3% and ClpP mod 1%.
For CCOC(=O)Cc1cc(=O)n2[nH]c(-c3ccccc3)c(-c3ccccc3)c2n1 the results were Epigenetic reg -1%, RORg inh inconclusive, Sfp PPTase inh 5%, PINK1 modulator 2% and Gal4-VP16 FLuc 4%.
Screening Cc1ccc(S(=O)(=O)N2CC(O)CC2C(=O)O)cc1 (stereo not drawn) returned RORg inh -32%, Sfp PPTase inh 10%, PINK1 modulator -1%, Gal4-VP16 FLuc 1% and ClpP mod 35µM*.
CCN(c1cccc(C)c1)S(=O)(=O)c1ccc2[nH]c(=O)c(=O)[nH]c2c1 was read as Epigenetic reg -6%, RORg inh 4%, Sfp PPTase inh 12%, PINK1 modulator -2%[38.3 µM], Gal4-VP16 FLuc -13% and ClpP mod 22µM*.
`Cc1ccc(C2=NNC(=Nc3ccc(F)cc3)SC2)cc1` gave Epigenetic reg 4%, RORg inh inconclusive, Sfp PPTase inh inconclusive, PINK1 modulator inconclusive and Gal4-VP16 FLuc inconclusive.
For O=S(=O)(NCc1ccccn1)c1ccc(Cl)s1 the results were Epigenetic reg 2%, RORg inh 8.9µM*, Sfp PPTase inh -5%, PINK1 modulator -1% and Gal4-VP16 FLuc inconclusive.
Screening CCCC(=O)NC(=S)Nc1ccccc1N1CCOCC1 returned Epigenetic reg 1%, RORg inh 11µM*, Sfp PPTase inh -6%, PINK1 modulator 0%, Gal4-VP16 FLuc inconclusive and ClpP mod 0%.
Screening COc1cccc(OCCn2cccc2/C=C2/C(=N)N3OC(C)=CC3=NC2=O)c1 returned Epigenetic reg 0%, RORg inh -1%, Sfp PPTase inh 11%, PINK1 modulator 0%, Gal4-VP16 FLuc -4% and ClpP mod 1%.
For O=C(CC(NS(=O)(=O)c1ccc(Cl)cc1)c1ccco1)NCc1ccco1 (stereo not drawn) the results were Epigenetic reg -2%, RORg inh inconclusive, Sfp PPTase inh 1%, PINK1 modulator -2%, Gal4-VP16 FLuc -17% and ClpP mod 25µM*.
C/C(=N\Nc1nccnc1Cl)c1ccc(Br)cc1 was read as RORg inh inconclusive, Sfp PPTase inh 8%, PINK1 modulator -1%, Gal4-VP16 FLuc inconclusive and ClpP mod -1%.
For N#Cc1c(-c2ccccc2)cc(-c2ccccc2)nc1SCCC(=O)O the results were RORg inh -1%, Sfp PPTase inh 45µM*, PINK1 modulator 3%, Gal4-VP16 FLuc -4% and ClpP mod 1%.
Screening O=C(O)c1cc(N(Cc2ccccc2O)Cc2ccccc2O)ccc1O returned RORg inh -21%, Sfp PPTase inh 56µM* and Gal4-VP16 FLuc -2%.
Screening COc1ccc(OC)c(Nc2sc(C(=O)c3ccccc3)c(N)c2S(=O)(=O)c2ccccc2)c1 returned Epigenetic reg 0%, PINK1 modulator 3% and ClpP mod -18%.
CCCOc1ccc(C(=O)NNC(=S)NC(=O)c2ccccc2)cc1 was read as RORg inh 10µM*, Sfp PPTase inh 12%, PINK1 modulator 5%, Gal4-VP16 FLuc inconclusive and ClpP mod -1%.
Screening Cc1cc(N2CCN(c3nc(-c4ccc([N+](=O)[O-])cc4)cs3)CC2)c2ccccc2n1 returned Epigenetic reg 1%, RORg inh 10µM*, Sfp PPTase inh -10%, PINK1 modulator -1% and Gal4-VP16 FLuc 13µM*.
Cc1ccc(OCC(=O)N/N=C\c2cn(Cc3ccccc3)c3ccccc23)cc1C was read as Epigenetic reg 0%, RORg inh 11µM*, Sfp PPTase inh inconclusive, PINK1 modulator 1%, Gal4-VP16 FLuc inconclusive and ClpP mod -3%.
Screening O=[N+]([O-])c1cc(Br)c(O)c(C=Nc2ccc(N3CCOCC3)cc2)c1 returned Epigenetic reg -3%, RORg inh -3%, Sfp PPTase inh -9%, PINK1 modulator 3% and Gal4-VP16 FLuc -5%.
For O=[N+]([O-])c1cc(/C=N/N/C(=N/c2ccccn2)c2ccccn2)ccc1O the results were Epigenetic reg 3%, RORg inh 1.4µM*, Sfp PPTase inh 12%, PINK1 modulator 8% and Gal4-VP16 FLuc 4.5µM*.
`Cc1ccc(C)c(NC(=S)NCCc2c[nH]c3ccccc23)c1` gave Epigenetic reg 12%, RORg inh 1.3µM*, Sfp PPTase inh 20%, PINK1 modulator 3% and Gal4-VP16 FLuc 11µM*.
